PubChem BioAssay (NCI)
This is part of a sample that, as a whole, favours compounds with a hit. Of some 83,000 tested, about 20% had one in any assay.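 In brief: 96-well plates, 48 h treatment, single concentration, percent growth endpoint.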 Unmarked numbers belong to inactive results. Active and inactive are the calls of the source.

Each compound was assayed on IGROV1 ovarian (assay: NCI-60 one-dose screen, 48 h (100 = growth as untreated, 0 = no growth, -100 = all killed)). Details: 10 µM unless noted.
Method: Growth inhibition of the IGROV1 human tumor cell line is measured as a screen for anti-cancer activity. Cells are grown in 96 well plates and exposed to the test compound for 48 hours. Compounds are tested at a single concentration, which is 10^-5 M for most compounds. The reported endpoint is percent growth (GI% or GIPRCNT), where numbers from 0 - 100% represent growth inhibition, and numbers from -100% - 0 represent cell death. For example, a value of 40 represents 60% growth inhibition. A value of 0 means no net growth occurred over the course of the experiment. A value of -40 indicates 40% of cells at the beginning of the experiment died by the end of the experiment. A value of -100 means all cells are dead at the end of the experiment.
NCI-60 Human Tumor Cell Lines Screen was performed using the standard one-dose NCI protocol, which is described in more detail at https://dtp.cancer.gov/discovery_development/nci-60/default.htm.
Compounds with GIPRCNT values below 10 were considered active. Activity score was based on GIPRCNT using the following formula: […]
Score is 0 for GIPRCNT values of 100 or above, 50 for GIPRCNT values of 0, and 100 for GIPRCNT values of -100.
`O=c1c2c(c(=O)n1O)c1c3ccc[nH]c3nc1c1nc3[nH]cccc3c12` showed a growth of 63%. For `CCCCC/C=C/C(C)=C/C1CC(C)C/C=C/CCC(O)C(OC(N)=O)CCC(C)CC(O)C(C)C(=O)O1` (stereo not given), the growth was 87.3%. `CC(C)(C)c1cc(/C=N/NC(=O)c2ccccc2NC(=O)c2cccs2)c(O)c(C(C)(C)C)c1` gave a growth of 36.3%. With `CC(=O)O[C@H]1Cc2c([nH]c3ccccc23)[C@@H](c2ccc(Cl)cc2)N1C(=O)CCNC(C)(C)C` the growth was 24.6%. With `OCc1cnc2ccccc2c1NC1CCCCCC1` the growth was 95.5%. `COc1cccc(/C=N/NC(=O)c2cnn3c2NC(c2ccccc2)C3)c1Oc1ccccc1` (stereo not given) gave a growth of 78.4%. `O=C1/C=C/[C@@H](O)[C@@H]2C[C@@H](O)C[C@H]2/C=C/CCC[C@H](CCc2ccc3ncccc3c2)O1` was tested, and the growth was -4.38% (active). `Cc1ccc(NC(=O)Cc2ccc(/C=C/C(=O)c3ncc[nH]3)cc2)cc1` showed a growth of 57.6%. `CCCCCCNC(=O)Oc1ccc(/C(=C(\C)c2ccccc2)c2ccc(OCCN3CCCCC3)cc2)cc1` gave a growth of 63.7%. With `CCCCCCNC(=O)Nc1ccc2cc3ccc(NC(=O)NCCCCCC)cc3nc2c1` the growth was 11.4%. In the case of `CCOc1ccc(/C=N/Nc2cc(C)nc3ccc(Br)cc23)cc1`, the growth is reported as 96.2%. For `O=Cc1cc2ccccc2nc1Oc1ccc(C(F)(F)F)cc1`, the growth was 68.3%. `Cn1cc(CC2CC(=O)N(c3ccccc3)C2=O)sc1=NC(=O)c1ccccc1` (stereo not given) showed a growth of 93.1%. `N#Cc1cccc(-c2ccc3c(c2)NC(=O)/C3=C\c2ccc[nH]2)c1` was tested, and the growth was 34.2%. `O=S(=O)(NCCNc1nccc(-c2c(-c3cccc(F)c3)nc3sccn23)n1)c1ccc(Cl)cc1` was tested, and the growth was 15.8%. `Cc1cnc(C(=O)Nc2nc3ccc(S(=O)(=O)Nc4ccc(C5(C(F)(F)F)CC5)cc4)cc3[nH]2)cn1` was tested, and the growth was 31.4%. `COc1cc(NC(C)CCCNC(=O)CCC(=O)NCCCNCCCCCCCCCCNCCCNC(=O)CCC(=O)NCCCC(C)Nc2cc(OC)cc3cccnc23)c2ncccc2c1` (stereo not given) gave a growth of 57.9% [8 µM]. With `COc1ccc(C(=O)Cn2c(C(=O)c3ccccc3)nc3ccccc32)cc1` the growth was 10.1%. `COc1ccc(/C=C/C(=O)Nc2cc(/C=C\c3cc(OC)c(OC)c(OC)c3)cc(OC)c2OC)cc1OC` showed a growth of 40.1%. `N#CC1=C(/N=C/c2ccccc2)Oc2c(ccc3ccccc23)C1c1ccc([N+](=O)[O-])cc1` (stereo not given) gave a growth of 56.6%. With `O=C(N/N=C/c1ccc(Oc2ccccc2)cc1)c1cnn2c1NC(c1ccccc1)C2` (stereo not given) the growth was 59.3%. In the case of `C[C@H]1[C@H]2[C@H]3CC[C@@H]4[C@@]5(C)CC[C@H](O)C(C)(C)[C@@H]5CC[C@@]4(C)[C@]3(C)CC[C@]23CO[C@]1(C)[C@@H](C(=O)/C=C\c1ccco1)C3`, the growth is reported as 108%. In the case of `Cn1ccnc1C(=O)/C=C/c1ccc(CC(=O)NC2CCCCC2)cc1`, the growth is reported as 60.4%. For `C[C@@H](Nc1ncnc2ccc(-c3cnc(N)nc3)cc12)c1ccc(F)cc1`, the growth was 28.7%. For `CCOC(=O)c1nc2c3ccccc3ccn2c1C(=O)OCC`, the growth was 96.5%. `CN[C@@H](C)C(=O)N[C@H]1CCS[C@H]2CC(C)(C)[C@@H](C(=O)N[C@H]3c4ccccc4C[C@H]3OCC#CC#CCO[C@@H]3Cc4ccccc4[C@@H]3NC(=O)[C@H]3N4C(=O)[C@@H](NC(=O)[C@H](C)NC)CCS[C@H]4CC3(C)C)N2C1=O` showed a growth of 116%. `COc1cc2nc(-c3ccc(Cl)cc3)cc(OCCCN3CCCCC3)c2cc1OC` gave a growth of 33.2%. With `Nc1c(C(=O)Nc2ccnc3ccccc23)sc2nc3c(cc12)CN(Cc1ccccc1)CC3` the growth was 86.4%. `Brc1ccc2[nH]cc(-c3cncn3CCc3ccccc3)c2c1` gave a growth of 76.9%. With `COc1ccc2[nH]c(O)c(/C=c3/cc4c(c(-c5ccc(F)cc5)n3)=Nc3ccccc3-4)c2c1` the growth was 96.8%. For `O=[N+]([O-])c1ccc(NC(=S)N/N=C/c2cc3ccccc3n3nnnc23)cc1`, the growth was 54.5%. Compound `N#CC1=C(N)Oc2c(cnn2-c2ccc([N+](=O)[O-])cc2[N+](=O)[O-])C1c1ccccc1` (stereo not given) has a growth of 100%. In the case of `CC1(C)NCCC[C@]2(C)[C@H]3CC[C@@H]4[C@H]5[C@H](C(=O)/C=C/c6ccco6)CC[C@]5(CO)CC[C@@]4(C)[C@]3(C)CC[C@@H]12`, the growth is reported as 89.5%. With `COc1cc(C2C3=C(COC3=O)N(CCO)c3cc4c(cc32)CCC4)cc(OC)c1OC` (stereo not given) the growth was 8.46% (active). `CC1(C)CC(O)CCCCCCOc2c(CN)cccc2NC(=O)c2nc(cnc2N)-c2ccc(cc2)S1(=O)=O` (stereo not given) was tested, and the growth was 9.31% (active). `COc1ccc(-c2nc([C@@H](C)Sc3nc(N)cc(N)n3)c(C)s2)cc1OCCN1CCOCC1` was tested, and the growth was 123%. With `Cc1nc2ccc(Cl)cn2c1-c1nnc(SCc2ccc([N+](=O)[O-])cc2)o1` the growth was 62.3%. Compound `O=C(/C(=C\c1ccc([N+](=O)[O-])cc1)S(=O)Cc1ccc(Cl)cc1)c1ccc(Cl)cc1` (stereo not given) has a growth of 62.7%. For `COc1ccc(C(=O)CSc2nc(-c3cc(OC)ccc3OC)cc(-c3ccc(Cl)cc3)c2C#N)cc1`, the growth was 62.4%. For `Cc1cccc(C)c1N=c1oc2ccc(Cl)cc2nc1-c1ccccc1O`, the growth was 88.3%.
